An excerpt weighted towards active compounds, which were near 7.1% of everything screened.
Marburg entry = inhibitors of Marburg virus binding or entry into cells; Potency, µM (top dose mostly 49.2 µM), inactives show at the top dose activity change, negative = inhibition, actives largely listed as inhibitors; hit rate 6.5% among 18,000; Marburg virus pseudotype entry/binding inhibition, cell-based
LASV entry inh = inhibitors of Lassa virus binding or entry into cells; Lassa virus pseudotyped entry inhibition, cell-based qHTS; Potency, µM (doses to about 49.2 µM), inactives show top-dose activity change, negative = inhibition, usual class: inhibitors; hit rate 4.1% among 18,000
* marks the source's active call; other numbers are inactive results; u = inconclusive; x = no result given; ! = a repeat was not active; [ ] = remark or other dose. Calls follow the shape of the full dose curve; tested in HEK293 cells. % is scaled to controls: 0 for no effect and ±100 for the full control effect; potency is read from the fitted curve at half-maximal effect.

SMILES	Marburg entry	LASV entry inh
COc1cc2c(cc1OC)[C@H](C)NCC2	-19%[17.8 µM]	5%[17.8 µM]
C=C(CO[C@@H]1C=C[C@@H](c2ccccc2)O[C@@H]1COC)c1ccccc1	-4%[8.59 µM]	9%[8.59 µM]
CC12CC3CC(C)(C1)CC(N)(C3)C2	-11%	35µM*!
COc1ccc(/C=C\C(=O)Nc2ccccc2C(=O)O)cc1OC	40µM*	20µM*
CC1(C)CCC2=C(O1)c1ccccc1C(=O)C2=O	11µM*	7.1µM*
C[C@H]1O[C@@H](O[C@H]2CC[C@@]3(C)[C@H](CC[C@@H]4[C@@H]3C[C@@H](O)[C@]3(C)[C@@H](C5=CC(=O)OC5)CC[C@]43O)C2)C[C@H](O)[C@@H]1O[C@H]1C[C@H](O)[C@H](O[C@H]2C[C@H](O)[C@H](O[C@@H]3O[C@H](CO)[C@@H](O)[C@H](O)[C@H]3O)[C@@H](C)O2)[C@@H](C)O1	0.28µM*	0.35µM*
CCN(CC)CCOC(=O)C1(c2ccc([N+](=O)[O-])cc2)CCCC1	u	2%
C[C@@H]1CC[C@H]2C(=O)N(Cc3cccc([N+](=O)[O-])c3)C[C@@H](O)CN2[C@@H]1c1ccc(Br)cc1	-13%[8.59 µM]	-10%[8.59 µM]
O=S1(=O)c2ccc(Br)cc2N2CCC[C@@H]2CN1Cc1ccc(Cl)cc1	u	1%
Cc1c(C(=O)NCC2(N3CCOCC3)CCCCCC2)cnn1-c1nccc(-c2ccccc2F)n1	11µM*	-12%
CN(C)c1ccc(-c2nc(N(C)Cc3ccco3)c3ccccc3n2)cc1	u	29%
CCCCCCCC(=O)CC[C@@H]1[C@@H](C/C=C\CCCC(=O)OC(C)C)[C@@H](O)C[C@H]1O	u	16µM*
CN(C)CCOc1ccccc1Cc1ccccc1	u	10%
COCCNc1cc(-c2ccccc2CN(C)C)ncn1	-15%	-2%
COC(=O)C1=C(C(=O)OC)[C@@H]2N(Cc3ccccc3)c3ccccc3[C@@]23CCC(=O)N(CCc2ccccn2)C3=N1	u	-23%[8.59 µM]
CNc1ccnc(-c2ccccc2CN(C)C)n1	-5%	4%
CCCCCC(=O)O[C@]1(C(C)=O)CC[C@H]2[C@@H]3CCC4=CC(=O)CC[C@]4(C)[C@H]3CC[C@@]21C	u	32µM*
O=C(c1ccc(Nc2nccc(-c3cc4ccccc4s3)n2)cc1)N1CCC(N2CCCC2)CC1	2.2µM*	u
CC(C)=CCCC(C)=CCON=C1C[C@@H](O)[C@@H](O)[C@@H]2[C@H]3C(=O)N(c4ccc(F)cc4F)C(=O)[C@@H]3CC[C@H]12	u	8%[8.59 µM]
Cc1nc2ccccn2c(=O)c1CCN1CCC(C(=O)c2ccc(F)cc2)CC1	u	6%
CN(C)c1cc2c(Nc3ccc4nc(Cc5ccccc5)[nH]c4c3)ncnc2cn1	91%	57%
COC(=O)[C@@]1(C)CCC[C@@]2(C)c3ccc(O)c(C(C)C)c3CCC21 (stereo partly specified)	13µM*	11µM*
CCN(CC)CCO[C@H]1CC[C@@]2(C)C(=CC[C@@H]3[C@@H]2CC[C@]2(C)C(=O)CC[C@@H]32)C1	-7%	9%
CCC[C@H]1CN(c2ccc(OC)cc2)C(=O)[C@H]1CC(=O)NC	u	-14%
C[C@@H]1[C@@H]2Cc3ccc(O)cc3[C@@]1(C)CCN2CC1CC1	-14%	-9%
SMILES	Marburg entry	LASV entry inh
CC(C)=CC[C@@H](O)C1=CC(=O)c2c(O)ccc(O)c2C1=O	-2%	-7%
CCOc1ccc(/C=C/C(=O)c2cccs2)cc1	6%	14%
NC[C@@H]1O[C@H](c2ccccc2)Cc2c1ccc(O)c2O	u	-16%
NC1(c2ccc(-c3nc4ccn5c(=O)[nH]nc5c4cc3-c3ccccc3)cc2)CCC1	6.3µM*	u
CCOC(=O)CN1C(=O)[C@]2(O[C@H](C)CC3=CCCC32)c2c(Br)cccc21 (stereo partly specified)	u	-7%[8.59 µM]
COc1ccc(/C=C/c2cc(OC)cc(=O)o2)cc1	1.8µM*	8.9µM*
O=C(OCC(O)CO)c1ccccc1Nc1ccnc2cc(Cl)ccc12 (stereo unspecified)	-11%	-13%
COc1cccc(-c2cc3c(c(OC)c2)OCCN(Cc2ccccc2O)C3)n1	-21%	5.6µM*
CN1CC[C@@H]2CN3CCc4cccc(c43)[C@H]2C1	u	-6%
CC(C)CN[S+](=O)([O-])c1ccc(Br)cc1N1CCC[C@H]1CO	14%	15%
COC(=O)Nc1nc2ccc(C(=O)c3ccccc3)cc2[nH]1	u	-32%[17.8 µM]
CCc1nc2cc(C(=O)N(C)C3CCOC3)cc(NC(=O)c3ccccc3OC)c2n1C (stereo unspecified)	-25%	-1%
COCOc1ccc(Br)cc1C(=O)C=Cc1ccc2c(c1)OCO2	6%[8.59 µM]	-45%[8.59 µM]
COC(=O)CC=C[C@@H](C)[C@@H](C=NOC[C@@H](O)[C@H]1O[C@@H]2OC(C)(C)O[C@H]2[C@@H]1O)OC	22%[8.59 µM]	47%[8.59 µM]
CCCCCCCC(=O)OCC(O)CO (stereo unspecified)	13%	0%
O=C(O)c1ccccc1-c1c2ccc(=O)cc-2oc2cc(O)ccc12	-4%	11%
NCc1ccc(-c2nc(-c3ccc(Cl)c(O)c3)c(-c3ccncc3)[nH]2)cc1	u	20%
COCC(C)NCc1cc2ccc(OC)cc2nc1N1CCN(c2ccc(F)cc2)CC1 (stereo unspecified)	11µM*	u
C=CCCC1(C(=O)c2ccccc2)C(=O)C(CC=C(C)C)=C(OC)C(CC=C(C)C)(CCC=C(C)C)C1=O (stereo unspecified)	-1%[8.59 µM]	x
Cc1ccc(S(=O)(=O)N2CCCN(S(=O)(=O)c3ccccc3Br)CC2)cc1	35%	x
CCCN1CCC=C(c2ccc(Nc3nc(Nc4ccccc4C(N)=O)c4cc[nH]c4n3)c(C)c2)C1	u	-1%
CC[C@]1(c2ncc[nH]2)Cc2ccccc2O1	-18%	4%
CC[n+]1c(/C=C/N(C)c2ccccc2)n(-c2ccccc2)c2ccc(-c3nc4ccccc4s3)cc21	2µM*	3.2µM*
CCN1C(=NCCCOC(C)C)N[C@H](c2ccccc2)[C@H](C(=O)OC)[C@H]1C	0%[8.59 µM]	33%[8.59 µM]
Cc1nn(C)c(Cl)c1CN1CCOc2ccc(CN3CCC(Oc4cccnc4)CC3)cc2C1	u	-4%
SMILES	Marburg entry	LASV entry inh
C1CCC(C(C[C@@H]2CCCCN2)C2CCCCC2)CC1	7.9µM*	-26%[17.8 µM]
NCCNS(=O)(=O)c1ccc(Cl)c2ccncc12	-5%	19%
Cc1ccc(CN2[C@@H](C)[C@@H](C)Oc3c(Cl)cccc3[S+]2(=O)[O-])cc1	14%	-7%
COC(=O)[C@H](Cc1ccccc1)NC(=O)[C@@H](N)CC(=O)O	22%	3%
CCN(CC)CCNC(=O)c1cnn(-c2ncc3c(n2)-c2ccc(OC)cc2CC3)c1C	13µM*	u
COc1cc(C(=O)N2CCCCCCC2)cc(OC)c1OC	-5%	-20%
CC(C)N(CCC(=O)c1ccc2ccccc2c1)Cc1ccccc1	u	32µM*
Oc1ccc(OCc2ccccc2)cc1	-25%[17.8 µM]	u
C[C@@H]1[C@@H](c2ccccc2)Cc2nc3ccccc3nc2C[C@H]1C(=O)N1CCCC1	-15%[8.59 µM]	18%[8.59 µM]
O=S1(=O)C=CCN1Cc1ccccc1	6%	38%
C[C@]12O[C@H](C[C@]1(O)CO)n1c3ccccc3c3c4c(c5c6ccccc6n2c5c31)CNC4=O	1µM*	11µM*
